# Rows were chosen to be rich in hits. Some 27% of all compounds tested hit in one or more screens of this group.
# Cav3 T inh = Cav3.2 calcium influx blockers – cell-based, Fluo-4 calcium fluorescence, FDSS, MLSMR library, primary screen. Cav3.2-expressing cells; stronger effect = lower value. B-score at 10 µM. hit rate 4% among 100,000. AID 449739, 2010;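 active means single-dose well whose peak fluorescence ratio is a statistical outlier from its plate by either plate-standardised score or position-corrected B-score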
# CYP2C9 act = human CYP2C9 activators, primary screen, biochemical, luminescence; Cytochrome P450 2C9 (Homo sapiens), P11712; recombinant CYP2C9, luciferin-H conversion; stronger effect = higher value; factor 1 = untreated enzyme, 0 = blocked; activation factor at 5 µM; hit rate 1.4% among 96,000;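 active means activation factor of 2 or more for CYP2C9 at a 5 µM dose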;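 further: 0 = sulfaphenazole-blocked wells and 1 = vehicle-only wells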
# CYP2C9 inhib = blockers of cytochrome P450 2C9 activity – biochemical, luminescence, ADME assay, primary screen; hit rate 20% among 96,000; inhibition, % at 5 µM; P11712; CYP2C9 Supersomes, luciferin-H conversion;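 active means blocking of liver enzyme CYP2C9 beyond about 50% at 5 µM, limit read from the data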
# CYP2C19 inhib = blockers of cytochrome P450 2C19 activity – biochemical, luminescence, ADME assay, primary screen; hit rate 21% among 96,000; inhibition, % at 5 µM; P33261; CYP2C19 Supersomes, luciferin-H EGE luminescence, 30 min;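 active means CYP2C19 inhibition above a set limit at 5 µM in the primary screen, cut at about 50% in these data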;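 further: plate controls were negative control wells for no effect and 2.5 mM tranylcypromine positive control for full effect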
# Target sequence (P33261 whole entry, looked up): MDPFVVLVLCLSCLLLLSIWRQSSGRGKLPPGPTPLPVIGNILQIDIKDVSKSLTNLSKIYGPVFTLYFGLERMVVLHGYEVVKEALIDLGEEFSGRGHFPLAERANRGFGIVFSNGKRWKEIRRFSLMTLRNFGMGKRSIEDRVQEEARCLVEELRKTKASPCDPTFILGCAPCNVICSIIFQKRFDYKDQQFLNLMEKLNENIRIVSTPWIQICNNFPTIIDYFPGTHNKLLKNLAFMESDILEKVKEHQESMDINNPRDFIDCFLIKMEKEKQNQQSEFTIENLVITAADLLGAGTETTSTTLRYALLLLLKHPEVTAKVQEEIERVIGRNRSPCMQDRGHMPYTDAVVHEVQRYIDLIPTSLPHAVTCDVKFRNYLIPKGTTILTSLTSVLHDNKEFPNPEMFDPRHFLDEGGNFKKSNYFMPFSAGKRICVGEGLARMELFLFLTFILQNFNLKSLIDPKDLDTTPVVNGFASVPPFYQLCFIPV
# CYP2C19 act = human CYP2C19 activators, primary screen, biochemical, luminescence; activation factor at 5 µM; Cytochrome P450 2C19 (Homo sapiens), P33261; recombinant CYP2C19, luciferin-H EGE luminescence; stronger effect = higher value; 0 = fully inhibited enzyme, 1 = untreated enzyme; 96,000 tested, under 10 active;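 active means activation factor of at least 2 at 5 µM in the primary screen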;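 further: 0 = wells with 2.5 mM tranylcypromine and 1 = vehicle-only wells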
# * hit, by the source's call; · = no result shown.
SMILES,Cav3 T inh,CYP2C9 act,CYP2C9 inhib,CYP2C19 inhib,CYP2C19 act
Cc1ccnc(NS(=O)(=O)c2ccc(Oc3ccccc3)cc2)c1,-0.00622,0.5,45.6,66.8*,0.3
Cc1ccc(CNC(=O)C(C)OC(=O)c2ccco2)cc1 (stereo unspecified),0.384,0.4,55.0*,72.5*,0.3
CCCC[C@@H]1CNC(=S)N1CCCC,0.896,·,·,·,·
O=C(NCCN1CCOCC1)C1CCN(Cc2ccccc2O)CC1,0.0106,0.9,7.5,-16.1,1.2
Cc1[nH]c2ccccc2c1C(=O)CN1CCN(C2CCCCC2)CC1,1.94,0.7,30.5,-1.0,1
CCN1CCCC1CNC(=O)CSc1cc(=O)n(C)c2cc(Cl)ccc12 (stereo unspecified),0.575,1.1,-8.4,-20.2,1.2
COc1ccc(-n2nnnc2SCC(N)=O)cc1,0.111,1.1,-14.8,-11.1,1.1
Cc1ccc(O)c(C(=O)c2cnn(C(=O)Cc3csc(C)n3)c2)c1,-1.28,0.2,77.3*,28.5,0.7
CCOC(=O)c1sc(NC(=O)c2c(C)nn(Cc3ccccc3)c2C)cc1C,-3.94,0.6,41.0,27.2,0.7
Cc1cc(N2CCCC2)nc(SCC(=O)c2ccccc2)n1,-0.134,·,·,·,·
COc1ccc(-c2noc(CCC(=O)Nc3ccc(C)c(C)c3)n2)cc1,6.34e-05,0.4,57.7*,38.6,0.6
O=C(NC1CCCC1)C1CCCN1S(=O)(=O)c1cccc2cccnc12 (stereo unspecified),0.462,1,4.1,59.3*,0.4
Cc1cc(C)cc(NC(=O)CCN2CC(C)OC(C)C2)c1 (stereo unspecified),-0.821,1,-3.7,32.8,0.7
CCOC(=O)C1=C(C)C(c2ccccc2OC)NC(=O)N1 (stereo unspecified),-0.2,1,-2.7,3.5,1
O=C(Nc1ccccc1)N(CCCN1CCOCC1)Cc1cc2cc3c(cc2[nH]c1=O)OCCO3,0.254,·,·,·,·
O=C(CCN1CCN(c2ccccc2)CC1)Nc1ccc(Cl)cc1,-1.11,·,·,·,·
CCCOc1ccc(-c2nnn(CC(=O)Nc3cccc(C(=O)OC)c3)n2)cc1,-0.141,0.1,91.7*,32.7,0.7
CC(C)(C)c1nnc2sc(SC/C(O)=C(\C#N)c3nc4ccccc4[nH]3)nn2c1=O,-0.0286,0.6,43.2,68.0*,0.3
CC(C)CCOc1ccc(C(=O)CCNC(C)C(=O)O)cc1 (stereo unspecified),·,0.9,9.0,5.8,0.9
COCCNC(=O)CCCCCNS(=O)(=O)c1ccc(C)cc1,-0.00388,0.8,17.2,1.4,1
CC(C)CNS(=O)(=O)c1ccc(S(=O)(=O)N2CCCN(Cc3ccccc3)C2)cc1,-0.933,0.7,28.3,50.0*,0.5
COc1ccc(-c2nc(C#N)c(NCCc3ccccc3)o2)cc1OC,-1.94,0.1,92.8*,80.5*,0.2
CC(C)CCNC(=O)NC(=O)CSc1nnc2ccccn12,0.498,1.2,-16.0,6.4,0.9
CCOc1cc(C(=S)N2CCCC2)ccc1OCC(=O)Nc1c(C)cc(C)cc1C,0.783,·,·,·,·
COCCCNC(=O)c1ccc(N2CCCC2)c(NS(=O)(=O)c2ccc(C)cc2)c1,0.202,0.7,31.4,35.7,0.6
SMILES,Cav3 T inh,CYP2C9 act,CYP2C9 inhib,CYP2C19 inhib,CYP2C19 act
COCCn1nnnc1CN(CCc1ccc(OC)c(OC)c1)Cc1cc2ccc(C)cc2[nH]c1=O,0.708,0.4,60.8*,58.6*,0.4
CC1(C)c2[nH]c3ccccc3c2C[C@H]2C(=O)N(Cc3ccc(F)cc3)C(=O)N21,-0.421,·,·,·,·
COc1ccc(N2CCN(Cc3nc4c(c(=O)n(C)c(=O)n4C)n3Cc3cccc(C)c3)CC2)cc1,·,0.8,15.5,14.2,0.9
NC(=O)c1oc2ccccc2c1NC(=O)c1ccco1,-0.242,3.7*,-266.5,-13.4,1.1
O=C(Cc1c(C(=O)O)[nH]c2ccccc12)NCCN1CCN(c2ccccc2F)CC1,0.295,0.9,8.4,4.3,1
O=C(Nc1nccs1)C1CCCN(S(=O)(=O)c2cccc3cccnc23)C1 (stereo unspecified),-1.57,0.9,8.2,45.1,0.5
O=C(O)CCNC(=O)c1ccc(Br)o1,-0.284,1.1,-7.8,-10.2,1.1
CC(C)c1nnc(NC(=O)CCC(=O)NCc2ccc3c(c2)OCO3)s1,-0.677,0.9,11.5,0.6,1
Cn1cc(/C=N/n2cnc3scc(-c4ccccc4)c3c2=O)c2ccccc21,-4*,0.6,42.5,12.2,0.9
Cc1ccc(NC(=O)CCn2c(=O)oc3ccccc32)cc1,0.439,0.9,9.1,25.0,0.8
Clc1cccc(Cl)c1C1=NOC(c2nnc(-c3ccccc3)o2)C1 (stereo unspecified),-1.5,·,·,·,·
Cn1c(CNc2nc(-c3ccccc3)cs2)nnc1SCC(=O)N1CCc2ccccc21,-4.57*,0.7,33.0,36.7,0.6
COc1ccccc1CNC(=O)COC(=O)c1cnccn1,0.0384,1,4.3,67.2*,0.3
Cc1occc1-c1nnc(SCC(=O)N2c3ccccc3CCc3ccccc32)n1C,0.52,0.7,32.0,29.3,0.7
COc1ccc(-n2cnc3ccccc32)cc1,0.0455,0.4,58.7*,61.2*,0.4
Cn1c(-c2sc3ccccc3c2Cl)n[nH]c1=S,1.47,0.2,77.0*,52.4*,0.5
O=C(NCc1ccco1)C(NS(=O)(=O)c1cccc2nsnc12)c1ccccc1 (stereo unspecified),0.222,0.6,35.5,2.1,1
Clc1ccc(Cn2ncc3c(NCCN4CCOCC4)ncnc32)cc1,0.438,0.7,25.2,27.7,0.7
COc1cc(C2C(C(C)=O)=C(C)Nc3ncnn32)ccc1O (stereo unspecified),0.605,1.1,-5.8,-14.1,1.1
Cc1cccc(NC(=S)NN(Cc2ccccc2)c2ccccc2)c1C,-4.85*,0.7,29.0,16.2,0.8
CCCCC(=O)Nc1ccc(C(=O)N2CCCC(C(=O)OCC)C2)cc1 (stereo unspecified),0.467,1,-1.3,91.8*,0.1
Cc1ccc2c(c1)c1c(n2C)-c2[nH]ncc2CC1,0.0968,·,·,·,·
CCc1ccccc1N1C[C@@]23C=C[C@@H](O2)C(C(=O)OCC(C)C)[C@H]3C1=O (stereo partly specified),-0.286,1,-2.4,15.5,0.8
CC(C)c1nc(SCC(=O)N2c3ccccc3CC2C)c2ccccc2n1 (stereo unspecified),-3.43,0,98.6*,59.1*,0.4
Cc1nc2nc(-c3ccccc3)cn2nc1C,0.452,0.8,23.9,52.3*,0.5
CCOc1cc(C2c3c(n[nH]c3C)C(=O)N2c2ccc(Br)cc2)ccc1O (stereo unspecified),-1.57,0.3,71.2*,81.0*,0.2
Cc1ccc(O)c(NC(=O)C2CC(c3c(F)cccc3Cl)=NO2)c1 (stereo unspecified),-0.569,1.9,-85.4,94.3*,0.1
Cc1ccc2c(C)nc(Nc3nc(CSc4nnnn4-c4ccccc4)cc(=O)[nH]3)nc2c1,·,0.1,87.5*,59.8*,0.4
Cc1ccccc1NC(=O)CSc1nc(N)c(C#N)c(-c2cccs2)c1C#N,0.506,0.5,52.6*,61.5*,0.4
